{
  "source": "paper PMC11995724",
  "about": "“Antibiotic target discovery by integrated phenotypic and activity-based profiling of electrophilic fragments” (Cell chemical biology, 2025)",
  "note": "Hit rate of the full screen: of about 3,200 compounds, about 110 (3.4%) showed an effect of 50% or more. The full list was thinned out, with strong results kept by preference.",
  "data": [
    {"test_system": "T1, V. cholerae SAD30", "T1 construct": "SAD30", "design": "species or system S. aureus MSSA476 (TSB) or V. cholerae SAD30 (LB); 384-well bacterial growth screen at 25 uM, OD600 relative to DMSO control", "settings": "relative growth, OD600, LB; 25 µM; inhibitor", "units": {"% of control remaining": "%"}, "values": [
      {"smiles": "C=CC(=O)N1CCC(C(=O)NCCc2c(C)n[nH]c2C)CC1", "note": "[2-D04, N-[2-(3,5-dimethyl-1H-pyrazol-4-yl)ethyl]-1-(prop-2-enoyl)piperidine-4-carboxamide]", "% of control remaining": 106.099},
      {"smiles": "CCOc1ccc(N2C(=O)C=CC2=O)cc1", "note": "[10-A14, 1-(4-ethoxyphenyl)-2,5-dihydro-1H-pyrrole-2,5-dione]", "% of control remaining": 23.3781},
      {"smiles": "N#CC(=Cc1ccc(C#N)cc1)C(=O)N1CCCC1", "note": "[9-P21, 4-[2-cyano-2-(pyrrolidine-1-carbonyl)eth-1-en-1-yl]benzonitrile]", "% of control remaining": 93.8817},
      {"smiles": "CC(Cl)C(=O)NC(C)(C)c1ccc(F)cc1F", "note": "(stereo not shown) [6-E21, 2-chloro-N-[2-(2,4-difluorophenyl)propan-2-yl]propanamide]", "% of control remaining": 92.9756},
      {"smiles": "C=CC(=O)N1CCCCC1c1nc2ccccc2n1C", "note": "(stereo not shown) [3-F04, 1-[2-(1-methyl-1H-1,3-benzodiazol-2-yl)piperidin-1-yl]prop-2-en-1-one]", "% of control remaining": 96.3242},
      {"smiles": "O=C(CCl)c1ccc(NC(=O)c2ccccc2)cc1", "note": "[10-B06, N-[4-(2-chloroacetyl)phenyl]benzamide]", "% of control remaining": 21.5079},
      {"smiles": "COc1cc(Cl)c(C)cc1NC(=O)C(C#N)=CC=Cc1ccccc1", "note": "[8-A21, N-(4-chloro-2-methoxy-5-methylphenyl)-2-cyano-5-phenylpenta-2,4-dienamide]", "% of control remaining": 93.0659},
      {"smiles": "C=CC(=O)N(CC)Cc1nc2ccsc2c(=O)[nH]1", "note": "[3-P16, N-ethyl-N-({4-oxo-3H,4H-thieno[3,2-d]pyrimidin-2-yl}methyl)prop-2-enamide]", "% of control remaining": 108.146},
      {"smiles": "O=C1C=CC(=O)N1c1ccc(SC(F)F)cc1", "note": "[10-A18, 1-{4-[(difluoromethyl)sulfanyl]phenyl}-2,5-dihydro-1H-pyrrole-2,5-dione]", "% of control remaining": 28.9889},
      {"smiles": "O=C(CCl)NCCOc1cccc(F)c1", "note": "[6-G03, 2-chloro-N-[2-(3-fluorophenoxy)ethyl]acetamide]", "% of control remaining": 108.75},
      {"smiles": "Cc1cccc2nc(C3CCN(C(=O)C(C)Cl)CC3)oc12", "note": "(stereo not shown) [7-M12, 2-chloro-1-[4-(7-methyl-1,3-benzoxazol-2-yl)piperidin-1-yl]propan-1-one]", "% of control remaining": 63.8361},
      {"smiles": "CC(Cl)C(=O)N1CCCC(n2ccc(C(F)(F)F)n2)C1", "note": "(stereo not shown) [7-A08, 2-chloro-1-{3-[3-(trifluoromethyl)-1H-pyrazol-1-yl]piperidin-1-yl}propan-1-one]", "% of control remaining": 84.3218},
      {"smiles": "Cc1oc(C(=O)O)cc1C(=O)CCl", "note": "[10-M21, 4-(2-chloroacetyl)-5-methylfuran-2-carboxylic acid]", "% of control remaining": 100.37},
      {"smiles": "O=C1C=CC(=O)N1c1ccc(F)cc1", "note": "[10-M10, 1-(4-fluorophenyl)-2,5-dihydro-1H-pyrrole-2,5-dione]", "% of control remaining": 16.8323},
      {"smiles": "Cc1cc(C)cc(-n2c(C)cc(C(=O)CCl)c2C)c1", "note": "[10-E04, 2-chloro-1-[1-(3,5-dimethylphenyl)-2,5-dimethyl-1H-pyrrol-3-yl]ethan-1-one]", "% of control remaining": 92.1099},
      {"smiles": "C=CC(=O)N1Cc2ccccc2C[C@@H]1C(=O)NC1CC1", "note": "[2-G06, (3R)-N-cyclopropyl-2-(prop-2-enoyl)-1,2,3,4-tetrahydroisoquinoline-3-carboxamide]", "% of control remaining": 95.7541},
      {"smiles": "CC(C)CC(=O)Nc1ccc(C(=O)CCl)cc1", "note": "[10-N06, N-[4-(2-chloroacetyl)phenyl]-3-methylbutanamide]", "% of control remaining": 76.8362},
      {"smiles": "Cc1cc(-n2c(C)cc(C(=O)CCl)c2C)no1", "note": "[10-C18, 2-chloro-1-[2,5-dimethyl-1-(5-methyl-1,2-oxazol-3-yl)-1H-pyrrol-3-yl]ethan-1-one]", "% of control remaining": 106.137},
      {"smiles": "Cn1ccnc1C(=O)CCl", "note": "[10-C15, 2-chloro-1-(1-methyl-1H-imidazol-2-yl)ethan-1-one]", "% of control remaining": 101.461},
      {"smiles": "O=C(O)c1csc(C(=O)CCl)c1", "note": "[10-E22, 5-(2-chloroacetyl)thiophene-3-carboxylic acid]", "% of control remaining": 102.864},
      {"smiles": "CN(C)C(=O)c1csc(C(=O)CCl)c1", "note": "[10-I07, 5-(2-chloroacetyl)-N,N-dimethylthiophene-3-carboxamide]", "% of control remaining": 105.981},
      {"smiles": "CCOC(=O)C(C#N)=Cc1ccc(N2C(=O)C=CC2=O)cc1", "note": "[10-N11, ethyl 2-cyano-3-[4-(2,5-dioxo-2,5-dihydro-1H-pyrrol-1-yl)phenyl]prop-2-enoate]", "% of control remaining": 96.6297},
      {"smiles": "N#CC(=Cc1ccccc1Cl)C(=O)Nc1ccc2c(c1)OCCO2", "note": "[8-F03, 3-(2-chlorophenyl)-2-cyano-N-(2,3-dihydro-1,4-benzodioxin-6-yl)prop-2-enamide]", "% of control remaining": 94.4256},
      {"smiles": "O=C(CCl)c1ccc(C(F)(F)F)cc1", "note": "[10-B10, 2-chloro-1-[4-(trifluoromethyl)phenyl]ethan-1-one]", "% of control remaining": 79.174},
      {"smiles": "C=CC(=O)N[C@H]1CCO[C@@H]1c1ccnn1C(C)C", "note": "(racemic) [3-K05, rac-N-[(2R,3R)-2-[1-(propan-2-yl)-1H-pyrazol-5-yl]oxolan-3-yl]prop-2-enamide]", "% of control remaining": 98.7943},
      {"smiles": "COc1ccc(C=C(C#N)C(=O)Nc2ccccc2)cc1", "note": "[8-A05, 2-cyano-3-(4-methoxyphenyl)-N-phenylprop-2-enamide]", "% of control remaining": 91.9782},
      {"smiles": "C=CC(=O)Nc1cc(NC(=O)C2CCC2)ccc1F", "note": "[2-E10, N-[4-fluoro-3-(prop-2-enamido)phenyl]cyclobutanecarboxamide]", "% of control remaining": 92.0486},
      {"smiles": "O=C1C=CC(=O)N1c1ccc(Oc2ccccc2)cc1", "note": "[10-F17, 1-(4-phenoxyphenyl)-2,5-dihydro-1H-pyrrole-2,5-dione]", "% of control remaining": 26.1835},
      {"smiles": "CC(Cl)C(=O)N(C)CCn1c(=O)oc2ccccc21", "note": "(stereo not drawn) [7-H15, 2-chloro-N-methyl-N-[2-(2-oxo-2,3-dihydro-1,3-benzoxazol-3-yl)ethyl]propanamide]", "% of control remaining": 82.4715},
      {"smiles": "O=C(CCl)N1CCN(S(=O)(=O)c2cccc([N+](=O)[O-])c2)CC1", "note": "[4-C19, 2-chloro-1-[4-(3-nitrobenzenesulfonyl)piperazin-1-yl]ethan-1-one]", "% of control remaining": 91.0934},
      {"smiles": "CCN(Cc1ccc(Cl)s1)C(=O)CCl", "note": "[6-M11, 2-chloro-N-[(5-chlorothiophen-2-yl)methyl]-N-ethylacetamide]", "% of control remaining": 83.1169},
      {"smiles": "O=C(CCl)NCCCc1ccccc1", "note": "[4-N04, 2-chloro-N-(3-phenylpropyl)acetamide]", "% of control remaining": 112.487},
      {"smiles": "N#CC(=Cc1cccc(Oc2ccccc2)c1)C(=O)N1CCCC1", "note": "[9-F06, 3-(3-phenoxyphenyl)-2-(pyrrolidine-1-carbonyl)prop-2-enenitrile]", "% of control remaining": 85.724},
      {"smiles": "O=C(CCl)c1cn(-c2cccc(C(F)(F)F)c2)nn1", "note": "[10-C09, 2-chloro-1-{1-[3-(trifluoromethyl)phenyl]-1H-1,2,3-triazol-4-yl}ethan-1-one]", "% of control remaining": 24.9367},
      {"smiles": "Cc1cc(F)c(C(=O)CCl)cc1F", "note": "[10-L19, 2-chloro-1-(2,5-difluoro-4-methylphenyl)ethan-1-one]", "% of control remaining": 32.7294},
      {"smiles": "C=CC(=O)NCCc1nc(-c2ccccc2)nn1C", "note": "[2-M12, N-[2-(1-methyl-3-phenyl-1H-1,2,4-triazol-5-yl)ethyl]prop-2-enamide]", "% of control remaining": 85.4096},
      {"smiles": "O=C(CCl)Nc1ccc(SC(F)F)cc1", "note": "[4-B10, 2-chloro-N-{4-[(difluoromethyl)sulfanyl]phenyl}acetamide]", "% of control remaining": 104.205},
      {"smiles": "C=CCNC(=O)C(C#N)=Cc1cccc2ccccc12", "note": "[9-L10, 2-cyano-3-(naphthalen-1-yl)-N-(prop-2-en-1-yl)prop-2-enamide]", "% of control remaining": 88.3073},
      {"smiles": "C=CC(=O)NCC12CC3CC(CC(C3)C1)C2", "note": "[1-F17, N-[(adamantan-1-yl)methyl]prop-2-enamide]", "% of control remaining": 83.4081},
      {"smiles": "CC(C)NC(=O)C(C#N)=Cc1c(Cl)nc2ccccn12", "note": "[9-A11, 3-{2-chloroimidazo[1,2-a]pyridin-3-yl}-2-cyano-N-(propan-2-yl)prop-2-enamide]", "% of control remaining": 91.8423},
      {"smiles": "CN(c1ccc(C(=O)CCl)cc1)S(C)(=O)=O", "note": "[10-F19, N-[4-(2-chloroacetyl)phenyl]-N-methylmethanesulfonamide]", "% of control remaining": 14.0269},
      {"smiles": "Cc1cc(C(=O)CCl)c(C)n1-c1ccccn1", "note": "[10-C16, 2-chloro-1-[2,5-dimethyl-1-(pyridin-2-yl)-1H-pyrrol-3-yl]ethan-1-one]", "% of control remaining": 41.1455},
      {"smiles": "O=C1C=CC(=O)N1c1cc([N+](=O)[O-])ccc1Cl", "note": "[10-H15, 1-(2-chloro-5-nitrophenyl)-2,5-dihydro-1H-pyrrole-2,5-dione]", "% of control remaining": 28.2096},
      {"smiles": "C=CC(=O)N1CCCC(CS(=O)(=O)NC)C1", "note": "(stereo not drawn) [2-E18, N-methyl-1-[1-(prop-2-enoyl)piperidin-3-yl]methanesulfonamide]", "% of control remaining": 95.4453},
      {"smiles": "Cc1ccc(-n2c(C)cc(C(=O)CCl)c2C)cc1C", "note": "[10-B14, 2-chloro-1-[1-(3,4-dimethylphenyl)-2,5-dimethyl-1H-pyrrol-3-yl]ethan-1-one]", "% of control remaining": 97.5648},
      {"smiles": "CCCc1ccc(C(=O)CCl)cc1", "note": "[10-C04, 2-chloro-1-(4-propylphenyl)ethan-1-one]", "% of control remaining": 109.254},
      {"smiles": "C=CC(=O)Nc1ccccc1Sc1nncs1", "note": "[1-G04, N-[2-(1,3,4-thiadiazol-2-ylsulfanyl)phenyl]prop-2-enamide]", "% of control remaining": 100.149},
      {"smiles": "CC(Cl)C(=O)Nc1ccccc1C#N", "note": "(stereo not drawn) [6-A11, 2-chloro-N-(2-cyanophenyl)propanamide]", "% of control remaining": 96.0091},
      {"smiles": "Cc1ccc(N2C(=O)C=CC2=O)c(C)c1", "note": "[10-N07, 1-(2,4-dimethylphenyl)-2,5-dihydro-1H-pyrrole-2,5-dione]", "% of control remaining": 22.5989},
      {"smiles": "Cc1cc(C=C(C#N)C(N)=O)c(C)n1-c1cccc2ccccc12", "note": "[9-I12, 2-cyano-3-[2,5-dimethyl-1-(naphthalen-1-yl)-1H-pyrrol-3-yl]prop-2-enamide]", "% of control remaining": 52.4133},
      {"smiles": "O=C(CCl)c1ccc(CC(=O)N2CCOCC2)s1", "note": "[10-H06, 2-chloro-1-{5-[2-(morpholin-4-yl)-2-oxoethyl]thiophen-2-yl}ethan-1-one]", "% of control remaining": 101.305},
      {"smiles": "Cc1n[nH]c(C)c1C=C(C#N)C(=O)Nc1cc(Cl)cc(Cl)c1", "note": "[8-M08, 2-cyano-N-(3,5-dichlorophenyl)-3-(3,5-dimethyl-1H-pyrazol-4-yl)prop-2-enamide]", "% of control remaining": 68.3209},
      {"smiles": "O=C(CCl)Nc1nc2c(s1)CCc1ccccc1-2", "note": "[6-D03, 2-chloro-N-{4H,5H-naphtho[1,2-d][1,3]thiazol-2-yl}acetamide]", "% of control remaining": 105.868},
      {"smiles": "CC(Cl)C(=O)Nc1ccc(F)c(Cl)c1", "note": "(stereo not shown) [4-A04, 2-chloro-N-(3-chloro-4-fluorophenyl)propanamide]", "% of control remaining": 99.7196},
      {"smiles": "N#Cc1cc([N+](=O)[O-])ccc1NC(=O)CCl", "note": "[4-O09, 2-chloro-N-(2-cyano-4-nitrophenyl)acetamide]", "% of control remaining": 91.611},
      {"smiles": "CC(Cl)C(=O)N1CCN(Cc2ccc3ccccc3n2)CC1", "note": "(stereo not shown) [7-A15, 2-chloro-1-{4-[(quinolin-2-yl)methyl]piperazin-1-yl}propan-1-one]", "% of control remaining": 80.0925},
      {"smiles": "C=CC(=O)Nc1ccc(C)cc1S(=O)(=O)N1CCOCC1", "note": "[1-O13, N-[4-methyl-2-(morpholine-4-sulfonyl)phenyl]prop-2-enamide]", "% of control remaining": 87.2945},
      {"smiles": "COc1cc([N+](=O)[O-])ccc1NC(=O)C(C)Cl", "note": "(stereo not shown) [4-K12, 2-chloro-N-(2-methoxy-4-nitrophenyl)propanamide]", "% of control remaining": 93.5087}
    ]}
  ]
}
